Laboratory results: the supplement of paper PMC6411743
± gives the standard deviation of the averaged measurements. Of roughly 5,400 targets only a part is listed; those with the largest changes were picked by preference.

Compound: Nc1nc2c(ncn2[C@@H]2O[C@H](COP(=O)(O)OP(=O)(O)OP(=O)(O)O)[C@@H](O)[C@H]2O)c(=O)[nH]1 [guanosine triphosphate]
Assay: NP40-soluble protein abundance relative to vehicle (solubility fold change) (ratio); higher = more soluble protein in presence of GTP
Experimental: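 Solubility proteome profiling in Jurkat crude lysate. Lysate was treated with Mg-GTP (0.1-10 mM) for 10 min at room temperature and 3 min at 37 °C, then solubilised with 0.8% NP40 and benzonase, followed by ultracentrifugation. Proteins were quantified by TMT10 LC-MS/MS; the value is the NP40-soluble abundance relative to the NP40-processed vehicle, from 3 independent experiments.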

Chain of UniProt Q9NUM4 (Q9NUM4 whole entry, one chain of several): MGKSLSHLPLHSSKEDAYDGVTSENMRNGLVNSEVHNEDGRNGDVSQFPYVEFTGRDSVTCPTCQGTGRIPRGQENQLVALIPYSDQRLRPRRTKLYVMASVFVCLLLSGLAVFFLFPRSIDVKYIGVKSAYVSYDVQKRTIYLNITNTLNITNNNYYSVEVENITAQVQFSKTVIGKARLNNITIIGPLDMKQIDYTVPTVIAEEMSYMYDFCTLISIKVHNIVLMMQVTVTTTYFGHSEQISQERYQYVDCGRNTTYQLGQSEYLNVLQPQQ
Chain of UniProt Q99590 (Q99590 whole entry, one chain of several): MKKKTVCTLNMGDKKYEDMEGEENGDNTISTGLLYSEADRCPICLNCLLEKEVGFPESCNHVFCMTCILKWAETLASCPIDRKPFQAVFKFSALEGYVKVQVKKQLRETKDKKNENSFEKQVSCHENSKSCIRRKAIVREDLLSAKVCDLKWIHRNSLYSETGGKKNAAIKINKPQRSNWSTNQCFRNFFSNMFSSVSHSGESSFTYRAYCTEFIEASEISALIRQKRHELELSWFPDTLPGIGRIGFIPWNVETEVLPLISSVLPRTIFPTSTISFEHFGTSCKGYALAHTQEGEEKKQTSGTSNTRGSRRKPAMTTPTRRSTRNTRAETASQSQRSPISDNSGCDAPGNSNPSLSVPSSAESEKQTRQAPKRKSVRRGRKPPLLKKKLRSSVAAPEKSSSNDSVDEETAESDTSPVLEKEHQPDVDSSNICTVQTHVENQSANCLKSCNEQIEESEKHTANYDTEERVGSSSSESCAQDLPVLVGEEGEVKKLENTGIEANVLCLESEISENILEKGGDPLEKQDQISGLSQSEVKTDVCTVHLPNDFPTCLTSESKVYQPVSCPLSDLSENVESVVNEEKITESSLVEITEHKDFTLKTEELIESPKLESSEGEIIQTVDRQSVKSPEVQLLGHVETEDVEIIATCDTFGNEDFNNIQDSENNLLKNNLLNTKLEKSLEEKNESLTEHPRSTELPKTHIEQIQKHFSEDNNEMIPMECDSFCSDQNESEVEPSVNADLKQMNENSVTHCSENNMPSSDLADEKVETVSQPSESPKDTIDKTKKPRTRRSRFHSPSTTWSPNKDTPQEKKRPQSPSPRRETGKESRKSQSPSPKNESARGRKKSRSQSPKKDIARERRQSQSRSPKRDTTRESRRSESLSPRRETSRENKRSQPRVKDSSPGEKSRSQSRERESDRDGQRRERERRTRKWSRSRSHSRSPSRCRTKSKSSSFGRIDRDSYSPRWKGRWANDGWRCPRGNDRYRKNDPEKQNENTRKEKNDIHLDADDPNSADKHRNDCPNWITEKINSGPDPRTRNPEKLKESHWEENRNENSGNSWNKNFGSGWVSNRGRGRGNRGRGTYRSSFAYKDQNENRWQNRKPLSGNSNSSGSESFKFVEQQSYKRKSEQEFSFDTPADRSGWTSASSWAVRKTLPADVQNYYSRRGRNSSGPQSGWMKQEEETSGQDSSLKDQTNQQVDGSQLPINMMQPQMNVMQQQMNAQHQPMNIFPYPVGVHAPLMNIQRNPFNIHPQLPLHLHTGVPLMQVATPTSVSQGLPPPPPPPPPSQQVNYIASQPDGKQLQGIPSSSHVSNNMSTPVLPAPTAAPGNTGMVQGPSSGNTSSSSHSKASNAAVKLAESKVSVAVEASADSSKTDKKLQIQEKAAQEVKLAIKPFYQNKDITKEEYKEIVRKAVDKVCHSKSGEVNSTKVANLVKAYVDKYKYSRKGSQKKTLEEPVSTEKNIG
Chain of UniProt Q6UW02 (Q6UW02 whole entry, one chain of several): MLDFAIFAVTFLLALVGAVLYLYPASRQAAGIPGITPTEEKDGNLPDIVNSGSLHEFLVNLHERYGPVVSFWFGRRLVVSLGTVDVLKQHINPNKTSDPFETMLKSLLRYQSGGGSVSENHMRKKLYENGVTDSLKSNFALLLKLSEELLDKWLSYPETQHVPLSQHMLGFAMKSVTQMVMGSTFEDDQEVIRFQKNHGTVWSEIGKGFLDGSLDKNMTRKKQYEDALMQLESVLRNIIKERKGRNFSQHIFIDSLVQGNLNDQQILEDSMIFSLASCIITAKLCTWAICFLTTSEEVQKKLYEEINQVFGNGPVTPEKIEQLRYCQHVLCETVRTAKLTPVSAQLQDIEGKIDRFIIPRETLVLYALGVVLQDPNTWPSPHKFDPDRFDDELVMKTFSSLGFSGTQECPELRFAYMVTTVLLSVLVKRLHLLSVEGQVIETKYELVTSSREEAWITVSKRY
Chain of UniProt P19256 (P19256 whole entry, one chain of several): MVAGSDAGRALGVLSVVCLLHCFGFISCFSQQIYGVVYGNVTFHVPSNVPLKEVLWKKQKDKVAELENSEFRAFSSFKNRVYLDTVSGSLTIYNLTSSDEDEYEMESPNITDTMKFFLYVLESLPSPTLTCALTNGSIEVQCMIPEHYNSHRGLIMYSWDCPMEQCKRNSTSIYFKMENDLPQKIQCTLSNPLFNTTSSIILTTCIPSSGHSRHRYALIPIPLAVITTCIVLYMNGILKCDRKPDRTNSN
Chain of UniProt P10242 (P10242 whole entry, one chain of several): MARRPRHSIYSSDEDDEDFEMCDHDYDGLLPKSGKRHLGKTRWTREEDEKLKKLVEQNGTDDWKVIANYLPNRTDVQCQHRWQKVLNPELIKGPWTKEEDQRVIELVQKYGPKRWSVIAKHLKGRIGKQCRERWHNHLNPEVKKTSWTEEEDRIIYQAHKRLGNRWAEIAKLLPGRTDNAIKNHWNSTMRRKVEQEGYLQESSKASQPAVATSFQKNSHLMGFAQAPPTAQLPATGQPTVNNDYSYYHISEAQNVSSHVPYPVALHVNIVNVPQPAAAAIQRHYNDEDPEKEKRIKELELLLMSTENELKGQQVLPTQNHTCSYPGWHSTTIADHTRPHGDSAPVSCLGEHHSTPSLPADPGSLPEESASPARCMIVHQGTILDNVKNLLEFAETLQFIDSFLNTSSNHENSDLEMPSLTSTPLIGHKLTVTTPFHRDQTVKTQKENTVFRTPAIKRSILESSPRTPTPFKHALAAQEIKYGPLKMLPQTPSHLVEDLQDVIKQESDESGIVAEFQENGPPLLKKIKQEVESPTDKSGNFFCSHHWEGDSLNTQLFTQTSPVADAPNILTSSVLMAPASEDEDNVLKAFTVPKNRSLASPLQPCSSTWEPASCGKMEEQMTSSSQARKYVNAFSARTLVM

Target	NP40-soluble protein abundance (concentration: 0.1mM)	NP40-soluble protein abundance (concentration: 0.5mM)	NP40-soluble protein abundance (concentration: 1mM)	NP40-soluble protein abundance (concentration: 2mM)	NP40-soluble protein abundance (concentration: 4mM)	NP40-soluble protein abundance (concentration: 6mM)	NP40-soluble protein abundance (concentration: 8mM)	NP40-soluble protein abundance (concentration: 10mM)
F8W8G5|P10242|P10242-10|P10242-11|P10242-2|P10242-4|P10242-7|P10242-8|P10242-9 (UniProt P10242)	1.02 ± 0.063	1.04 ± 0.077	1.08 ± 0.073	1.08 ± 0.086	1.12 ± 0.037	1.12 ± 0.1	1.15 ± 0.044	1.13 ± 0.051
E9PHG5|Q6UW02|Q6UW02-2 (UniProt Q6UW02)	1.1 ± 0.21	1.04 ± 0.17	1.01 ± 0.075	1.04 ± 0.061	0.955 ± 0.16	0.984 ± 0.14	0.882 ± 0.25	0.884 ± 0.14
F8VXG7|Q99590|Q99590-2 (UniProt Q99590)	1.02 ± 0.064	1.13 ± 0.03	1.22 ± 0.025	1.26 ± 0.058	1.3 ± 0.042	1.31 ± 0.031	1.4 ± 0.1	1.42 ± 0.12
B1AMW1|P19256|P19256-2|P19256-3 (UniProt P19256)	0.879 ± 0.05	0.937 ± 0.095	0.973 ± 0.11	0.915 ± 0.064	0.979 ± 0.038	1.03 ± 0.088	0.952 ± 0.036	0.958 ± 0.047
F2Z3N7|C9JZ87|Q9NUM4 (UniProt Q9NUM4)	0.98 ± 0.036	0.932 ± 0.076	1.15 ± 0.077	1.06 ± 0.048	0.84 ± 0.18	0.949 ± 0.045	0.989 ± 0.051	0.969 ± 0.078
